Source: PubChem BioAssay AID1347147 (National Center for Advancing Translational Sciences (NCATS), 2019)
Records with an inconclusive call do not appear. A call without a number means that no potency is given here. Activity calls are given as the source filed them. The call rests on the fitted dose curve; in most records, active means well fitted inhibition curve with a large enough effect; inconclusive means small, poorly fitted or top-dose-only effect; inactive means no such curve, though single readings can be large or run the other way.

Molecular target: N-terminal Xaa-Pro-Lys N-methyltransferase 1 (Homo sapiens) (UniProt Q9BV86)
Sequence (Q9BV86 whole entry, looked up): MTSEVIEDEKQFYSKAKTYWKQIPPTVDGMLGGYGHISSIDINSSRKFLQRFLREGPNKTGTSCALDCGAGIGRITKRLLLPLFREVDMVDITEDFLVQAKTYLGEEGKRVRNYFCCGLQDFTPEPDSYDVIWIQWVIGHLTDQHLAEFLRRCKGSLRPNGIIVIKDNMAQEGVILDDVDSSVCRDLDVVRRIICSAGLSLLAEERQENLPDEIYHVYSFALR
Experiment: qHTS Assay for Inhibitors of N-terminal methyltransferase 1 (NTMT1): MTaseGlo Confirmatory Screen, Round 2
Conditions: NTMT1 enzyme, MTase-Glo SAH luminescence; series mostly up to 57.4 µM
In short: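 Luminescent MTase-Glo readout of SAH formed in 30 min at RT by 125 nM NTMT1, 100 µM SAM and 1 µM SPKRIA substrate, after ~15 min compound preincubation. Percent inhibition versus no-enzyme and DMSO controls was Hill-fitted.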
Potency means the concentration at half of the fitted maximal effect.

SMILES | Potency
O=[N+]([O-])c1ccc(CNc2nc(NCc3cccc(C(F)(F)F)c3)nc3nc[nH]c23)cc1 | inactive
O=C(Nc1ccc([N+](=O)[O-])cc1Cl)c1cc(Cl)ccc1O | inactive
CCCCCCCCCCCCCCCCCC(=O)OC(CC(=O)O)C[N+](C)(C)C (stereo not drawn) | inactive
NS(=O)(=O)c1cccc2c1c([N+](=O)[O-])cc1nc(O)c(O)nc12 | inactive
CC(=O)c1ccc2c(c1)N(CCCN(C)C)c1ccccc1S2 | inactive
COc1cc(CNC(=O)CCCCCCC(C)C)ccc1O | inactive
CC[C@H](C)n1cc(C)c2c(C(=O)NCc3c(C)cc(C)[nH]c3=O)cc(-c3ccc(N4CCNCC4)nc3)cc21 | inactive
Cc1cc(C)c(/C=C2\C(=O)Nc3ccccc32)[nH]1 | inactive
COc1cc(/C=C(\C#N)C(=O)c2ccc(O)c(O)c2)cc(I)c1O | inactive
Oc1ccc2ccccc2c1SSc1c(O)ccc2ccccc12 | inactive
NC[C@@H]1O[C@H](c2ccccc2)Cc2c1ccc(O)c2O | inactive
CN=c1nc(-c2ccccc2)n(-c2ccccc2)s1 | 1 µM (active)
CC(=O)/C=C1\C(=O)N(C)c2ccccc21 | inactive
Nc1nc(Cl)nc2c1ncn2[C@@H]1O[C@H](CO)[C@@H](O)[C@@H]1F | inactive
Cc1cccc(C2CN(C)CCc3c2cc(O)c(O)c3Cl)c1 (stereo not drawn) | inactive
Nc1nc(Cl)nc2c1ncn2[C@@H]1O[C@H](COP(=O)(O)OP(=O)(O)OP(=O)(O)O)[C@@H](O)[C@H]1O | inactive
CNCCc1cnc(CCC(c2ccccc2)c2ccccc2)[nH]1 | inactive
CN(C)c1ccc(/C=C2\C(=O)Nc3ccccc32)cc1 | inactive
NC[C@@H]1O[C@H](C23CC4CC(CC(C4)C2)C3)Cc2c1ccc(O)c2O | inactive

SMILES | Potency
Nc1ccc(CCNc2ncnc3c2ncn3C2OC(CO)C(O)C2O)cc1 (stereo not drawn) | inactive
Oc1cc(O)c2c(c1)O[C@H](c1ccc(O)c(O)c1)[C@@H](O)C2 | inactive
CN(C)CCCc1cc(C(=O)Nc2ccc(-c3ccncc3)cc2)ccc1O | inactive
CCCCNc1ccc(C(=O)OCCN(C)C)cc1 | inactive
O=c1oc(Cl)c(Cl)c2ccccc12 | inactive
CC(C)NCC(O)c1ccc(O)c(O)c1 (stereo not drawn) | inactive
Oc1ccc(C2CNCc3sccc32)cc1O (stereo not drawn) | inactive
CSc1nc(N)c2ncn([C@@H]3O[C@H](COP(=O)(O)OP(=O)(O)OP(=O)(O)O)[C@@H](O)[C@H]3O)c2n1 | inactive
CN(C)CCCN1c2ccccc2Sc2ccc(C(F)(F)F)cc21 | inactive
Nc1nc(=S)c2ncn([C@@H]3O[C@H](CO)[C@@H](O)[C@H]3O)c2[nH]1 | inactive
CC(Cc1ccc(O)c(O)c1)C(C)Cc1ccc(O)c(O)c1 (stereo not drawn) | 35.5 µM (active)
Nc1nc(Nc2ccccc2)nc2c1ncn2[C@@H]1O[C@H](CO)[C@@H](O)[C@H]1O | inactive
Cc1ccccc1CNc1ncnc2c1ncn2[C@@H]1O[C@H](CO)[C@@H](O)[C@H]1O | inactive
Oc1cc2c(cc1O)CN(C(=S)NCCc1ccc(Cl)cc1)CCC2 | inactive
CCCc1cc(C)[nH]c(=O)c1CNC(=O)c1cc(-c2ccc(N3CCN(C(C)C)CC3)nc2)cc2c1cnn2C(C)C | inactive
O=[N+]([O-])c1ccc(-c2nc(-c3ccc(F)cc3)c(-c3ccncc3)[nH]2)cc1 | inactive
N=c1c[n+](N2CCOCC2)[n-]o1 | inactive
CC(C)(C)c1ccc(S(=O)(=O)/C=C\C#N)cc1 | inactive
C#CCN(C)CCCOc1ccc(Cl)cc1Cl | inactive
